Measured values reported in the supplement of paper PMC6411743.
± gives the standard deviation of the averaged measurements. Of roughly 5,400 targets only a part is listed; those with the largest changes were picked by preference.

Compound: Nc1nc2c(ncn2[C@@H]2O[C@H](COP(=O)(O)OP(=O)(O)OP(=O)(O)O)[C@@H](O)[C@H]2O)c(=O)[nH]1 [guanosine triphosphate]
Assay: NP40-soluble protein abundance relative to vehicle (solubility fold change) (ratio); higher = more soluble protein in presence of GTP
How it was run: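 Jurkat crude lysate prepared with a Dounce homogeniser was treated at eight concentrations spanning 0.1 to 10 mM, 10 min at room temperature then 3 min at 37 °C. Solubilisation with 0.8% NP40 and benzonase and ultracentrifugation preceded TMT labelling of the supernatant for LC-MS/MS. Fold change against the detergent-processed vehicle was determined per replicate from vsn-normalised intensities, across three independent experiments.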

UniProt Q9UHB6, sequence (Q9UHB6 whole entry, one chain of several): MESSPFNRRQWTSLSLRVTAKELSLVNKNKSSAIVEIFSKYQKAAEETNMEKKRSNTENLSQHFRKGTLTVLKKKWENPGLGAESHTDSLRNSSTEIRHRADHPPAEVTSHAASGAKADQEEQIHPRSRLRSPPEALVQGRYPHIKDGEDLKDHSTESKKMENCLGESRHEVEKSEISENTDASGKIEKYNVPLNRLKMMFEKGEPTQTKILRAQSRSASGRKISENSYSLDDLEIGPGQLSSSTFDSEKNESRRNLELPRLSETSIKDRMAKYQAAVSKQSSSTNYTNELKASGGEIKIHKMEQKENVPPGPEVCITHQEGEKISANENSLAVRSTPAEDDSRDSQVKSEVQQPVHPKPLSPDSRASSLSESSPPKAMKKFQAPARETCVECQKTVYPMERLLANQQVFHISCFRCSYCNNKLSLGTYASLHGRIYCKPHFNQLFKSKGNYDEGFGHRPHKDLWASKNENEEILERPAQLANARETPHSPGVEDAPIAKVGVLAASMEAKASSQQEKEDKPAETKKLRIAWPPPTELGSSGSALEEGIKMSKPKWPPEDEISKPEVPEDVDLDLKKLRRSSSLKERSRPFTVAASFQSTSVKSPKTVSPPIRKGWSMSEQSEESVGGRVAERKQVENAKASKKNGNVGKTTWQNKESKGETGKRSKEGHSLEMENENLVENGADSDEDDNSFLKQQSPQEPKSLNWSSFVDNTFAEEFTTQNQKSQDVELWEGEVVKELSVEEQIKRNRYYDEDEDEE
UniProt P17987, sequence (P17987 whole entry, one chain of several): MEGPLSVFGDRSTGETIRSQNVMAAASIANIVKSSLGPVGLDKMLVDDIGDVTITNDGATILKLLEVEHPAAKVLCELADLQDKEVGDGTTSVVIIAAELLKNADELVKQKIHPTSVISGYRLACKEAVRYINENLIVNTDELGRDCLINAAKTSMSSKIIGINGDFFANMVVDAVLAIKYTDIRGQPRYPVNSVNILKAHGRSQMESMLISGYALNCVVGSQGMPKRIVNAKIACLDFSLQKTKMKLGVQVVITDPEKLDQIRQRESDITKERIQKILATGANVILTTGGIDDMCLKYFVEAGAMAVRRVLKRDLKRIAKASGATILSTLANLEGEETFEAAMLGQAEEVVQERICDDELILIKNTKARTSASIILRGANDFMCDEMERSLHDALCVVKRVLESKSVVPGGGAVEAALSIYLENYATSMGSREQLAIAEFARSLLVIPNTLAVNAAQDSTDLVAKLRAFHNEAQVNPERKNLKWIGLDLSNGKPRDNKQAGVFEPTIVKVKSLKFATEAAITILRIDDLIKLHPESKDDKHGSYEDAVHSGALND
UniProt Q6NVY1, sequence (Q6NVY1 whole entry, one chain of several): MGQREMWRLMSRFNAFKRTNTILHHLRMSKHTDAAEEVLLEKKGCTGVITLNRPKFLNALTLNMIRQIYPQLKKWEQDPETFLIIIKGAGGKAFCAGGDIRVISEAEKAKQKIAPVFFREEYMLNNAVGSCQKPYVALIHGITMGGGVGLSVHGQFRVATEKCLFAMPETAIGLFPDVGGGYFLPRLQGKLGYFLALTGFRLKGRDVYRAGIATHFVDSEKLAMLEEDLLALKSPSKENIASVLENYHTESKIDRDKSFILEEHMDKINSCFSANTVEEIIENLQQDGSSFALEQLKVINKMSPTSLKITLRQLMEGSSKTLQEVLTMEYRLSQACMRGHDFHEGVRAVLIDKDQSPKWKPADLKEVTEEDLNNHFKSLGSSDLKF
UniProt Q13615, sequence (Q13615 whole entry, one chain of several): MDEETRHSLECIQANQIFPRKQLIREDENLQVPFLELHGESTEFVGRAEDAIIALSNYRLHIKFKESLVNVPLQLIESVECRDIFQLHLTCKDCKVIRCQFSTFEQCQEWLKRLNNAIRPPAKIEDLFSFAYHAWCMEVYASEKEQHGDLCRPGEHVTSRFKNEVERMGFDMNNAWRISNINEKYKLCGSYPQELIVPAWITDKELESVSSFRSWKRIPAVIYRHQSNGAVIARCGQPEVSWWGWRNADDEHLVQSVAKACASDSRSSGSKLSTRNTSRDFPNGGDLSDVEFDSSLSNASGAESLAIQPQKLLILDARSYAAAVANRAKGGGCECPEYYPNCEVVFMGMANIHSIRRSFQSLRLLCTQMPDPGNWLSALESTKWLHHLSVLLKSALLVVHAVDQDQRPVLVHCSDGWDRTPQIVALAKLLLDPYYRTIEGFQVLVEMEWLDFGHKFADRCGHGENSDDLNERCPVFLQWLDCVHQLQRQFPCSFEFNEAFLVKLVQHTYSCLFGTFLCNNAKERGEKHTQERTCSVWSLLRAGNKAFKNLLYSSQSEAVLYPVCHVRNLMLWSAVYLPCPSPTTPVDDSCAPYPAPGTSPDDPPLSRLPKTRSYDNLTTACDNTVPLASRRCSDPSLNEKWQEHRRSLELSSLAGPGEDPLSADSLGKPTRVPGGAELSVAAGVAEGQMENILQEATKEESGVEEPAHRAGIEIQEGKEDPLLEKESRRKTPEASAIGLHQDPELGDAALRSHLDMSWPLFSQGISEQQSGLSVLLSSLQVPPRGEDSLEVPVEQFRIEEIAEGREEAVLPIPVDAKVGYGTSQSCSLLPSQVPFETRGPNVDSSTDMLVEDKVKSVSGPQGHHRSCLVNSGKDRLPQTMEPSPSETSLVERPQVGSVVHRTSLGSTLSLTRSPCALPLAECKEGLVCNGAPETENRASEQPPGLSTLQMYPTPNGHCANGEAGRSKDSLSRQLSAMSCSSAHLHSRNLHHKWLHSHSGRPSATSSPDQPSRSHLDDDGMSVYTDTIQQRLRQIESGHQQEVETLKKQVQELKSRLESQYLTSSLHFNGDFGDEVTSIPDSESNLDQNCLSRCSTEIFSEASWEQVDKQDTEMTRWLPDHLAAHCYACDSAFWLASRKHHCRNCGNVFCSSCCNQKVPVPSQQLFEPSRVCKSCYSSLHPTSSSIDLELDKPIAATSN
UniProt O00764, sequence (O00764 whole entry, one chain of several): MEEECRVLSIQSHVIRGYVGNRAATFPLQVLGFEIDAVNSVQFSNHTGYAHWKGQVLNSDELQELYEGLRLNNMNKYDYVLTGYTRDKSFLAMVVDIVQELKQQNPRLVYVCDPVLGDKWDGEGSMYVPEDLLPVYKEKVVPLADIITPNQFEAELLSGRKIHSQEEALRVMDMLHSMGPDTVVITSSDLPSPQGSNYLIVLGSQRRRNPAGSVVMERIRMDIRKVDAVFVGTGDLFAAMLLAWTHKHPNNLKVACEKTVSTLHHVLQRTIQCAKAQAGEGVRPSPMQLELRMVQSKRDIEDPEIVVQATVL
UniProt Q96RQ3, sequence (Q96RQ3 whole entry, one chain of several): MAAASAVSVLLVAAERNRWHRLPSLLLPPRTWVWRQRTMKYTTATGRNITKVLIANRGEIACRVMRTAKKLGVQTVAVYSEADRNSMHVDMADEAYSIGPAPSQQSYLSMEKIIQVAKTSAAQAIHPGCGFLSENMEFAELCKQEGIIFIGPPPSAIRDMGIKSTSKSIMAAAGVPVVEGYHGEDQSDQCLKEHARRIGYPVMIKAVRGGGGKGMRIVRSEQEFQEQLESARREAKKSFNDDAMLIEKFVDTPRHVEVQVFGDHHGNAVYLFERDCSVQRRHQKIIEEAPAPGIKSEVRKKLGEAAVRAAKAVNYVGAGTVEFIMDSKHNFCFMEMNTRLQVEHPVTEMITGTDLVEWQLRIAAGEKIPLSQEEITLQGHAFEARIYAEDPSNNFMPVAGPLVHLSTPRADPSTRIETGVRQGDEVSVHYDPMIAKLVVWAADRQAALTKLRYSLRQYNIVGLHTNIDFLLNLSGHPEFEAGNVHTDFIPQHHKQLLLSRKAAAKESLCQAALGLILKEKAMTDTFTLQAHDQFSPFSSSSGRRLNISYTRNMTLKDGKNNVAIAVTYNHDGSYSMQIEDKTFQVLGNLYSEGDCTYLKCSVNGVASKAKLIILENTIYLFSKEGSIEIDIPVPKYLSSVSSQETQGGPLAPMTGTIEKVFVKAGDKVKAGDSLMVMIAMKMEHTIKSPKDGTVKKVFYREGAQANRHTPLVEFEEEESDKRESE
UniProt Q96GG9, sequence (Q96GG9 whole entry, looked up, one chain of several): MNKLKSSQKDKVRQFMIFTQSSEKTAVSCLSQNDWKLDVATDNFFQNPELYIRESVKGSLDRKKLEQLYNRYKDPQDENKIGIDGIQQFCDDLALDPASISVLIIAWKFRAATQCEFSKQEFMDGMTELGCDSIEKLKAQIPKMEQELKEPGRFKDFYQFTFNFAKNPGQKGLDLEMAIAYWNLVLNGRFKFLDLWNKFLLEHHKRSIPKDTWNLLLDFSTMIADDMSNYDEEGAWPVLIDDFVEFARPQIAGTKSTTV
UniProt P01850, sequence (P01850 whole entry): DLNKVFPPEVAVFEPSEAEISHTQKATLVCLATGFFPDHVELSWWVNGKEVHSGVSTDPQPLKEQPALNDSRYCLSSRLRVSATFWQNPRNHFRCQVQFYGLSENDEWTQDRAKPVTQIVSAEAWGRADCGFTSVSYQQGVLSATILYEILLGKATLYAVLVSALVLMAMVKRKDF
UniProt P18887, sequence (P18887 whole entry, one chain of several): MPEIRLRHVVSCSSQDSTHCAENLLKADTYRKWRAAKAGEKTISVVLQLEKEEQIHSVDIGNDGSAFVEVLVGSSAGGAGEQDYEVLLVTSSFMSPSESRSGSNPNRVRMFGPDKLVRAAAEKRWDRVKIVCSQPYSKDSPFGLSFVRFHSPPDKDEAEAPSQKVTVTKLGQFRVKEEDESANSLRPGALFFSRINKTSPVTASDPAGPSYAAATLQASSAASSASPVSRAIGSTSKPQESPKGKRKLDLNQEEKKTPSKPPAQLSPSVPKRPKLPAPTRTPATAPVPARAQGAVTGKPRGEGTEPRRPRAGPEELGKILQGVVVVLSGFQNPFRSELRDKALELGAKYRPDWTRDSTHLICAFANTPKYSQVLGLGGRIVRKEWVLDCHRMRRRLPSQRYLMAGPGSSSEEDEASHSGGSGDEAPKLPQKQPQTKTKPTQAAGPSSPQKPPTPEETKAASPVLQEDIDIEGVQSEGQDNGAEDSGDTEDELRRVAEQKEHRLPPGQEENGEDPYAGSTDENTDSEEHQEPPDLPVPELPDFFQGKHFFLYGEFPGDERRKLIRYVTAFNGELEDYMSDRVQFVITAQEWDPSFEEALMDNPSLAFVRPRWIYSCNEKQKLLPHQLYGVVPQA

Target	NP40-soluble protein abundance (concentration: 0.1mM)	NP40-soluble protein abundance (concentration: 0.5mM)	NP40-soluble protein abundance (concentration: 1mM)	NP40-soluble protein abundance (concentration: 2mM)	NP40-soluble protein abundance (concentration: 4mM)	NP40-soluble protein abundance (concentration: 6mM)	NP40-soluble protein abundance (concentration: 8mM)	NP40-soluble protein abundance (concentration: 10mM)
F5H8D7|P18887 (UniProt P18887)	0.976 ± 0.073	1.02 ± 0.085	1.04 ± 0.081	1 ± 0.1	1.03 ± 0.098	1.06 ± 0.1	1.13 ± 0.1	1.1 ± 0.12
F2Z2Y4|O00764|O00764-2 (UniProt O00764)	1 ± 0.072	1.01 ± 0.09	0.942 ± 0.055	0.918 ± 0.095	0.905 ± 0.071	0.91 ± 0.08	0.88 ± 0.063	0.868 ± 0.086
E9PG35|E9PHF7|F5GYT8|Q96RQ3|G5E9X5 (UniProt Q96RQ3)	1.04 ± 0.093	1.07 ± 0.078	1.02 ± 0.16	1.08 ± 0.11	1.09 ± 0.15	1.08 ± 0.077	1.05 ± 0.19	1.03 ± 0.13
A6NFX8|Q9UKK9 (UniProt Q9UKK9)	1.05 ± 0.036	1.04 ± 0.07	0.987 ± 0.036	0.994 ± 0.079	0.968 ± 0.046	0.942 ± 0.052	0.93 ± 0.018	0.93 ± 0.01
C9J8R4|C9JVE2|Q96GG9 (UniProt Q96GG9)	0.935 ± 0.042	0.919 ± 0.034	0.903 ± 0.049	0.889 ± 0.072	0.867 ± 0.048	0.87 ± 0.044	0.842 ± 0.077	0.84 ± 0.084
F5H136|P17987 (UniProt P17987)	0.988 ± 0.02	1.07 ± 0.086	1.08 ± 0.12	1.11 ± 0.18	1.09 ± 0.2	1.1 ± 0.21	1.06 ± 0.19	1.02 ± 0.2
A0A087WXI1|Q6NVY1 (UniProt Q6NVY1)	0.948 ± 0.045	0.945 ± 0.042	0.909 ± 0.082	0.875 ± 0.083	0.863 ± 0.087	0.867 ± 0.092	0.861 ± 0.096	0.841 ± 0.096
A0A0B4J1Z1|C9JAB2|Q16629|Q16629-2|Q16629-3|Q16629-4 (UniProt Q16629)	1.089 ± 0.0095	1.36 ± 0.1	1.57 ± 0.23	1.58 ± 0.16	1.44 ± 0.33	1.55 ± 0.35	1.74 ± 0.47	1.75 ± 0.52
F8VQE1|Q9UHB6|Q9UHB6-2|Q9UHB6-4|Q9UHB6-5 (UniProt Q9UHB6)	0.977 ± 0.045	0.955 ± 0.12	1.16 ± 0.11	1.16 ± 0.1	1.35 ± 0.12	1.71 ± 0.067	1.95 ± 0.29	2.21 ± 0.23
A0A0C4DFX4|Q6ZRS2|Q6ZRS2-2|Q6ZRS2-3 (UniProt Q6ZRS2)	1.12 ± 0.075	1.11 ± 0.013	1.3 ± 0.042	1.44 ± 0.17	1.6 ± 0.21	1.62 ± 0.17	1.86 ± 0.33	1.83 ± 0.29
A0A087WZV8|A0A0G2JN66 (UniProt P01850)	1.02 ± 0.032	1.04 ± 0.034	1.002 ± 0.0081	1.01 ± 0.042	1.01 ± 0.036	0.98 ± 0.023	0.977 ± 0.04	0.976 ± 0.046
B4DTS2|Q9BZL6 (UniProt Q9BZL6)	1.02 ± 0.021	1.04 ± 0.034	0.992 ± 0.053	1.02 ± 0.055	1 ± 0.059	0.97 ± 0.031	0.946 ± 0.045	0.946 ± 0.033
G5E953|Q13615|Q13615-2|Q13615-3 (UniProt Q13615)	1.01 ± 0.036	0.987 ± 0.04	0.978 ± 0.063	0.953 ± 0.034	0.976 ± 0.045	0.963 ± 0.065	1 ± 0.042	0.971 ± 0.028
